Results published in PubChem BioAssay AID1851 (National Center for Advancing Translational Sciences (NCATS), 2009).
Out of some 16,000 compounds screened, about 5,100 (32%) were called active. Not shown: some 25% with an inconclusive outcome. The call rests on the fitted dose curve; in most records, active means well fitted curve in the direction sought with a large enough effect; inconclusive means small, poorly fitted or top-dose-only effect, or effect the other way; inactive means no such curve, though single readings can be large or run the other way. The list shows a part of the results.

The compounds below were run against Cytochrome P450 3A4 (Homo sapiens) (UniProt P08684) (assay: Cytochrome panel assay with activity outcomes). Conditions: recombinant CYP, pro-luciferin dealkylation, luminescence, p450-cyp3a4; series mostly up to 57.1 µM; activity, negative = inhibition: at the top concentration.
Sequence of Cytochrome P450 3A4 (Homo sapiens) (P08684 whole entry, looked up): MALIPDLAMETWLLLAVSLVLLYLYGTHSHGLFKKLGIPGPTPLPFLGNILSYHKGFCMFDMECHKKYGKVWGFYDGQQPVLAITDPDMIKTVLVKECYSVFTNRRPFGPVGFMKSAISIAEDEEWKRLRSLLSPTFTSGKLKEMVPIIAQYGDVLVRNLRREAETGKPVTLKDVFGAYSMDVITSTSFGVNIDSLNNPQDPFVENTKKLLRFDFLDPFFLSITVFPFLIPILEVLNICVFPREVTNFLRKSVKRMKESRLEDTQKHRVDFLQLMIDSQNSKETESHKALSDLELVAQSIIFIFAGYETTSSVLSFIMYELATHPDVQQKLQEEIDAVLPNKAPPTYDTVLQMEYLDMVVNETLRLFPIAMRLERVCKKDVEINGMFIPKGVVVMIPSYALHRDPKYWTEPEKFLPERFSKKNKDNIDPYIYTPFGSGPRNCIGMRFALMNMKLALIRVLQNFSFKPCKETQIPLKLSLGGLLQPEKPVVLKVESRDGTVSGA
On the % scale 0 is the no-effect control and ±100 the full control effect.

Structure (SMILES) | activity, negative = inhibition | AC50
COC(=O)CC1C(=O)NCCN1C(=O)Nc1ccc(Cl)cc1 (centres undefined) | -7.49% (inactive) | –
Brc1ccc2ncnc(Nc3cccc4ccccc34)c2c1 | 20.8% [at 2.29 µM] (inactive) | –
CCOC(=O)C(C)Sc1nnc(CNC(=O)c2ccc(OC)cc2)n1C1CCCCC1 (centres undefined) | – | 0.891 µM (active)
COc1ncc2nc(-c3ccccc3)c(=O)n(C)c2n1 | -25.8% (inactive) | –
COc1ccc(C(=O)NC(=S)NC(C)C)cc1Br | -28.4% (inactive) | –
Cn1c(=O)cc(OCC(=O)NCc2cccnc2)c2ccccc21 | – | 12.6 µM (active)
COc1ccc(NC(=O)c2ccc(-c3ccc(-c4noc(C)n4)cc3C)cc2)cc1N1CCN(C)CC1 | -16.4% (inactive) | –
CCOC(=O)CSc1nnc(CNC(=O)c2ccc(OC)cc2)n1C1CCCCC1 | – | 2 µM (active)
COc1ccc(CONS(=O)(=O)c2ccc(NC(C)=O)cc2)cc1Cl | – | 3.16 µM (active)
O=C(O)Cc1cccnc1 | -12.2% [at 11.4 µM] (inactive) | –
COC(=O)C/C=C\[C@@H](C)[C@@H](/C=N\O[C@@H](C)c1cn([C@H]2COC[C@H]2O)nn1)OC | -29.8% [at 11.4 µM] (inactive) | –
CC(=O)N1CCN(C)CC1 | -10.7% (inactive) | –
COC(=O)c1cc(C#N)c(NCc2ccc(Cl)cc2Cl)nc1C | -2.03% (inactive) | –
O=C(c1sc2ccccc2c1Cl)N(Cc1ccccc1)C1CCS(=O)(=O)C1 (centres undefined) | – | 11.2 µM (active)
COc1ccc2nccc(C(=O)O)c2c1 | -4.23% [at 25.6 µM] (inactive) | –
O=C1CCCCC(=O)c2ccccc2N1 | -7.97% (inactive) | –
CCOC(=O)N1CCC(NC(=O)CCC(=O)N2CC(C)Oc3ccc(C)cc32)CC1 (centres undefined) | – | 8.91 µM (active)
CN1CC(c2ccccc2)C2(COc3ccccc3C2=O)C12C(=O)Nc1ccccc12 (centres undefined) | – | 3.98 µM (active)
c1ccc(CCN2CCN=C2Cc2ccccc2)cc1 | 7.9% [at 11.4 µM] (inactive) | –
O=C(c1cc(C(F)(F)F)cc(C(F)(F)F)c1)N1CCC2(CC1)CCN(c1ccccn1)CC2 | 4.89% (inactive) | –
O=C1Nc2ccccc2C(O)(C(=O)NCc2ccc3c(c2)OCO3)N1c1ccc(Cl)c(Cl)c1 (centres undefined) | – | 0.126 µM (active)
COC(=O)CSc1nc(C)cc(C(F)(F)F)c1C#N | -14.9% [at 2.29 µM] (inactive) | –
Oc1ccc(Cl)cc1C=Nc1cnc2ccccc2c1 | -12.5% [at 11.4 µM] (inactive) | –
O=C(c1cc(C(F)(F)F)cc(C(F)(F)F)c1)N1CCC2(CC1)CN(c1ccncc1)C2 | -5.48% (inactive) | –
CCSc1nc2nc(C)cc(C)n2n1 | -7.32% (inactive) | –

Structure (SMILES) | activity, negative = inhibition | AC50
CCc1c(O)c2c(c(O)c1C(C)=O)C(=O)c1c(cc(O)c(C(=O)O)c1C(=O)O)C2=O | 2.06% [at 11.4 µM] (inactive) | –
N#CCCn1c(=O)c(-c2ccc(Cl)cc2)nc2cnc(Oc3cccc(Cl)c3)nc21 | -0.801% (inactive) | –
CC(C)CCNC1=NCCCCC1 | -3.64% (inactive) | –
O=C(NCc1ccccc1Cl)c1cnccn1 | – | 1 µM (active)
CN(C)C(=C(C#N)C#N)N1CCN(c2ccc(Cl)c(Cl)c2)CC1 | – | 8.91 µM (active)
Cc1ccc2c(c1)nnn2C1CCN(CC(=O)N2c3ccccc3CC2C)CC1 (centres undefined) | – | 10 µM (active)
Cc1c(C)n(C)c2ccc(C(=O)Nc3cccc4ccccc34)cc12 | – | 14.1 µM (active)
c1ccc(CCNCc2ccco2)nc1 | -15.3% [at 11.4 µM] (inactive) | –
CN1CCC(=NNC(=O)CSCc2ccccc2)CC1 | – | 17.8 µM (active)
CCN1C(=O)[C@H]2[C@H]3[C@H](O)[C@H](O)C/C(=N/O[C@@H](C)c4cc(-c5c(C)cc(C)cc5C)no4)[C@@H]3CC[C@@H]2C1=O | – | 3.98 µM (active)
CC(C)(C)c1ccc(C(=O)Nc2ccc(NC(=O)c3ccco3)cc2)cc1 | 11.7% [at 2.29 µM] (inactive) | –
O=C1c2cccnc2C(O)N1C1CCCCC1 (centres undefined) | -14.1% (inactive) | –
CCOc1ccc(NC(=O)CSc2nc(C)c3c(c2C#N)CCCC3)cc1 | – | 12.6 µM (active)
COc1cc(/C=C/C(=O)Nc2cc(C(F)(F)F)ccc2Cl)cc(OC)c1OC | -14.2% [at 11.4 µM] (inactive) | –
CSc1nnc(-c2sccc2OCc2ccccc2)n1C | -26.2% (inactive) | –
COc1ccc2c(c1)Cc1sc(NC(=O)c3ccco3)nc1-2 | – | 11.2 µM (active)
CN1CCN(c2ncc3nc(-c4cccs4)c(=O)n(CCc4ccccc4)c3n2)CC1 | – | 20 µM (active)
CC1(C)CO[C@H](CC(=O)O)CN1 | -11.5% (inactive) | –
Cc1ccc(S(=O)(=O)N2CCC(C(=O)NCc3cccnc3)CC2)cc1 | – | 3.16 µM (active)
COc1ccc(CSC2=C(C#N)C(=O)NC3(CCCCC3)S2)cc1 | -12.2% [at 11.4 µM] (inactive) | –
O=S(=O)(Nc1ccc2oc(-c3ccccc3)nc2c1)c1ccccc1 | -16% [at 2.29 µM] (inactive) | –
Cc1noc(C)c1-c1cncnc1N(C)Cc1ccco1 | – | 3.16 µM (active)
Fc1ccc(Nc2ncnc3ccc(-c4ccoc4)cc23)cc1 | – | 15.8 µM (active)
Cc1cc(C)n(-c2nc(NC(C)C)nc(NC(C)C)n2)n1 | 0.214% [at 11.4 µM] (inactive) | –
O=C(CSc1nc2nc(-c3cccs3)cc(C(F)(F)F)c2c(=O)[nH]1)NCc1ccco1 | – | 14.1 µM (active)

Structure (SMILES) | activity, negative = inhibition | AC50
CCOc1cc2c(C)cc(=O)oc2cc1Cl | -19.3% (inactive) | –
CCOC(=O)c1ccccc1Oc1c(F)c(F)nc(NCCO)c1F | -28.7% (inactive) | –
Cc1ccc(S(=O)(=O)c2c(C)nn(C(C)(C)C)c2OC(=O)c2cccs2)cc1 | – | 2.24 µM (active)
Cc1ccc(C(C(=O)NC2CCCCC2)N(CC2CCCO2)C(=O)CNC(=O)c2cccs2)cc1 (centres undefined) | – | 4.47 µM (active)
c1cncc(CNc2nc(-c3ccoc3)nc3ccccc23)c1 | – | 7.94 µM (active)
CC(N)=O | -7.41% (inactive) | –
CN1CCCC1CCNC1C2CC3CC(C2)CC1C3 (centres undefined) | -0.75% [at 2.29 µM] (inactive) | –
CC(=O)C1C(c2ccccc2OC(F)F)NC(=O)NC1(O)C(F)(F)F (centres undefined) | -21.6% (inactive) | –
CCn1nnnc1SCC(=O)c1ccc2c(c1)OCCO2 | -31% (inactive) | –
Cc1n[nH]c2ccccc2c1=O | -6.8% [at 11.4 µM] (inactive) | –
COc1cc(OC)c(NC(=S)Nc2cccc(C(C)=O)c2)cc1Cl | – | 5.01 µM (active)
O=C(CCc1ccccc1)NNC(=S)NC(=O)c1ccccc1 | 7% [at 2.29 µM] (inactive) | –
COC(=O)/C=C/CSC1=N/C(=C/c2ccc(-n3cncn3)cc2)C(=O)N1 | – | 2 µM (active)
C[C@@H](NCc1cc(Br)cc2[nH]c(=O)c(=O)[nH]c12)P(=O)(O)O | -3.25% (inactive) | –
COc1ccc(C(C(=O)NC2CCCCC2)N(C(=O)c2sc(C)nc2C)c2ccc(C(C)=O)cc2)cc1 (centres undefined) | – | 25.1 µM (active)
CNc1nc(C)cc(C)c1S(=O)(=O)c1ccc(C)cc1 | – | 4.47 µM (active)
Cc1ccc(S(=O)(=O)NC(=O)OC23COCN2COC3)cc1 | -8.25% [at 11.4 µM] (inactive) | –
Cc1noc(C)c1-c1nccc(N2CCOCC2)n1 | -9.81% (inactive) | –
CN1CCN(CN2C(=O)C3C4C=CC(C3C2=O)C2C3C(=O)N(CN5CCN(C)CC5)C(=O)C3C42)CC1 (centres undefined) | -12.9% [at 11.4 µM] (inactive) | –
COc1ccc(-c2ccc(=O)n(CC(=O)Nc3nnc(C(C)C)s3)n2)cc1OC | -18% (inactive) | –
Cc1ccc(S(=O)(=O)NC(=O)NN2C[C@H]3CCC[C@@H]3C2)cc1 | 10.8% [at 25.6 µM] (inactive) | –
COc1ccccc1CNc1ncnc2ccc(-c3ccccc3CN(C)C)cc12 | – | 12.6 µM (active)
CCC(=O)N1CCc2cc(S(=O)(=O)NC(C(=O)NCc3ccc(F)cc3)C(C)C)ccc21 (centres undefined) | – | 7.08 µM (active)
Cc1onc(-c2c(Cl)cccc2Cl)c1C(=O)N1CCc2ccccc2C1 | – | 3.98 µM (active)
CCN1CCN(c2nc3ccccc3nc2C(C#N)C(=O)OC2CCCCC2)CC1 (centres undefined) | – | 10 µM (active)

Structure (SMILES) | activity, negative = inhibition | AC50
C=CCSc1nc2ccccc2n1C(=O)/C=C/c1cc(OC)c(OC)c(OC)c1 | – | 7.94 µM (active)
C/C(O)=C\c1nc2ccccc2oc1=O | -17.8% (inactive) | –
COc1ccc2[nH]cc(CCNc3cc(-c4ccccc4C(F)(F)F)ncn3)c2c1 | – | 5.01 µM (active)
Cc1ccc(C(=O)NCCCN2CCOCC2)cc1N1CCCC1=O | 15.8% (inactive) | –
CN(C)c1ccc(-c2cc(NCc3ccccc3)ncn2)cc1 | – | 15.8 µM (active)
O=C(c1ccc2c(c1)N(Cc1ccccc1)C(=O)CS2)N1CCOCC1 | -28.8% (inactive) | –
C=CCNc1nc(-c2ccc(Cl)cc2)cs1 | – | 14.1 µM (active)
CC(C)OC(=O)/C(=C\c1ccc2c(c1)c1ccccc1n2C)NC(=O)c1ccccc1 | – | 1.12 µM (active)
NCCCCCc1nnc(SCc2ccc(Cl)cc2Cl)o1 | – | 12.6 µM (active)
COc1ccc(NC(=O)NCCCN2CCCCC2C)cc1 (centres undefined) | -9.37% (inactive) | –
CC(C)OCCCn1c(=S)[nH]c2ncccc2c1=O | -15.3% (inactive) | –
COc1cccc(NC(=O)COC(=O)c2nc3nccc(C)n3n2)c1 | -9.81% (inactive) | –
COc1ccc2oc(=O)c(NC(=O)C3CCCCC3)cc2c1 | -7.77% (inactive) | –
COc1cccc([C@@H]2Oc3ccc(OC)cc3/C(=N/O[C@@H](C)c3cn([C@H]4COC[C@H]4O)nn3)[C@@H]2O)c1 | – | 3.16 µM (active)
Cc1ccc(S(=O)(=O)n2c3ccccc3c3nnc(C(=O)c4ccccc4)nc32)cc1 | – | 3.98 µM (active)
Cc1cccc(Sc2c([N+](=O)[O-])ncn2C)n1 | -3.51% (inactive) | –
COc1ccccc1CC(=O)Nc1cc2oc3ccccc3c2cc1OC | – | 7.08 µM (active)
O=C(/C=C\c1ccccc1)c1ccccc1O | -15.8% [at 11.4 µM] (inactive) | –
O=C(O)CC[C@]1(C(=O)O)CCC(=O)c2ccccc21 | -0.615% [at 11.4 µM] (inactive) | –
CN(C)c1nc2c(c(=O)[nH]c(=O)n2C)n1Cc1ccccc1Br | -21% (inactive) | –
COc1ccc(C(=O)N2CCC3(CC2)CN(C(=O)Nc2cccc(C#N)c2)C3)cc1 | – | 15.8 µM (active)
CO[C@H]1COC(=O)[C@@H](Cc2ccccc2)NC(=O)[C@@H](C)COC(=O)CCC[C@@H]1C | – | 3.16 µM (active)
COC(=O)[C@@]1(Cc2ccccc2)[C@H]2c3cc(C(=O)N4CCCC4)n(Cc4c(CO)[nH]cc(C)c4=O)c3C[C@H]2CN1C(=O)c1ccccc1 | – | 2.51 µM (active)
O=c1c(-c2cccs2)nc2cnc(Oc3ccccc3)nc2n1C1CC1 | 5.66% (inactive) | –
